The values below come from PubChem BioAssay (NCATS).

Inconclusive results are not listed. Active and inactive are the calls of the source. The call rests on the fitted dose curve; in most records, active means well fitted curve in the direction sought with a large enough effect; inconclusive means small, poorly fitted or top-dose-only effect, or another doubt; inactive means no such curve, though single readings can be large; an effect the other way counts as inactive or inconclusive.

Experiment [1] is described as follows: qHTS of pediatric cancer cell lines to identify multiple opportunities for drug repurposing: Primary screen for Rh30 cells (AID 1347107). Further: nearly all actives have a fitted effect of over 75% in size. Further: potency means the concentration at half of the fitted maximal effect. An outline of the steps: (§1)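 Cells (500-1,000/well) in growth media were settled 5 h at 37 degrees C, then given compounds for 48 h. Viability was read as CellTiter-Glo luminescence. Primary runs used MIPE at 11 points (0.78 nM-46 µM) and NPC at 8 points (0.59 nM-46 µM); follow-ups used 11 points.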
For orientation: In qHTS, concentration-response curves come from the screen itself.

The nature of experiment [2]: qHTS of pediatric cancer cell lines to identify multiple opportunities for drug repurposing: Primary screen for Rh41 cells (AID 1347108). Further: nearly all actives have a fitted effect of over 70% in size. Further: potency means the concentration at half of the fitted maximal effect. In short, it runs like this: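 Phenotypic viability qHTS, 48 h compound exposure, CellTiter-Glo luminescence read-out; multi-concentration dosing so that potency and efficacy derive directly from the primary screen's curves.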
Experiment [3] in a line: qHTS of pediatric cancer cell lines to identify multiple opportunities for drug repurposing: Confirmatory screen for NB1643 cells (AID 1347109). Further: nearly all actives have a fitted effect of over 45% in size. Further: potency means the concentration at half of the fitted maximal effect. An outline of the steps: as §1
A short description of experiment [4]: qHTS of pediatric cancer cell lines to identify multiple opportunities for drug repurposing: Confirmatory screen for A673 cells (AID 1347110).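 Further: cells exposed to compound for 48 h before the viability read; nearly all actives have a fitted effect of over 65% in size.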 Further: potency means the concentration at half of the fitted maximal effect. An outline of the steps: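 Concentration-response curves came straight from titrations: 11 points (0.78 nM to 46 µM) for MIPE and several concentrations (0.59 nM to 46 µM) for NPC in primary, 11 points in follow-up. Readout: ATP luminescence at 48 h.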

Experiment [5] can be described thus: qHTS of pediatric cancer cell lines to identify multiple opportunities for drug repurposing: Confirmatory screen for SK-N-MC cells (AID 1347111).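 Further: potency means the concentration at half of the fitted maximal effect; cells exposed to compound for 48 h before the readout; nearly all actives have a fitted effect of over 70% in size.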 An outline of the steps:
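Metabolically active cells were quantified by ATP-dependent luminescence (CellTiter-Glo, 15 min at room temperature) following 48 h treatment. Cells had been plated at 500-1,000 per well and settled for 5 h beforehand.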

Experiment [6] can be described thus: qHTS of pediatric cancer cell lines to identify multiple opportunities for drug repurposing: Confirmatory screen for BT-12 cells (AID 1347112). Further: nearly all actives have a fitted effect of over 55% in size. Further: potency means the concentration at half of the fitted maximal effect. An outline of the steps: as §1
Experiment [7] can be described thus: qHTS of pediatric cancer cell lines to identify multiple opportunities for drug repurposing: Confirmatory screen for LAN-5 cells (AID 1347113). Further: nearly all actives have a fitted effect of over 65% in size. Further: potency means the concentration at half of the fitted maximal effect. An outline of the steps: as §1
The nature of experiment [8]: qHTS of pediatric cancer cell lines to identify multiple opportunities for drug repurposing: Confirmatory screen for DAOY cells (AID 1347114). Further: nearly all actives have a fitted effect of over 65% in size. Further: potency means the concentration at half of the fitted maximal effect. In short, it runs like this:
(§2)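 Viability measured as metabolically active cells via CellTiter-Glo luminescence following 48 hours of compound exposure, 11-point dilutions in confirmatory testing. 500-1,000 cells/well plated 5 hours before dosing; controls were DMSO and 2.3 µM bortezomib.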

Experiment [9] is described as follows: qHTS of pediatric cancer cell lines to identify multiple opportunities for drug repurposing: Confirmatory screen for NB-EBc1 cells (AID 1347115).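 Further: cells exposed to compound for 48 h before the viability read; nearly all actives have a fitted effect of over 45% in size.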 Further: potency means the concentration at half of the fitted maximal effect. In short, it runs like this: as §1
A short description of experiment [10]: qHTS of pediatric cancer cell lines to identify multiple opportunities for drug repurposing: Confirmatory screen for TC32 cells (AID 1347118).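 Further: potency means the concentration at half of the fitted maximal effect; cells exposed to compound for 48 h before the read; nearly all actives have a fitted effect of over 65% in size.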 An outline of the steps:
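Measured quantity: luminescence from CellTiter-Glo, reflecting metabolically active TC32 cells following 48 h of compound. Curves came straight from multi-point titrations, with 8 or 11 points in primary and 11 in confirmatory screening.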

Experiment [11] can be described thus: qHTS of pediatric cancer cell lines to identify multiple opportunities for drug repurposing: Confirmatory screen for MG 63 (6-TG R) cells (AID 1347119). Further: nearly all actives have a fitted effect of over 55% in size. Further: potency means the concentration at half of the fitted maximal effect. In short, it runs like this:
as §1

Experiment [12] can be described thus: qHTS of pediatric cancer cell lines to identify multiple opportunities for drug repurposing: Confirmatory screen for control Hh wild type fibroblast cells (AID 1347121). Further: nearly all actives have a fitted effect of over 70% in size. An outline of the steps:
as §1

The nature of experiment [13]: qHTS of pediatric cancer cell lines to identify multiple opportunities for drug repurposing: Confirmatory screen for Rh41 cells (AID 1347123). Further: nearly all actives have a fitted effect of over 60% in size. Further: potency means the concentration at half of the fitted maximal effect. In short, it runs like this:
as §1

A short description of experiment [14]: qHTS of pediatric cancer cell lines to identify multiple opportunities for drug repurposing: Confirmatory screen for Rh18 cells (AID 1347125). Further: nearly all actives have a fitted effect of over 55% in size. Further: potency means the concentration at half of the fitted maximal effect. An outline of the steps: as §1
Experiment [15] is described as follows: qHTS of pediatric cancer cell lines to identify multiple opportunities for drug repurposing: Confirmatory screen for Saos-2 cells (AID 1347127). Further: nearly all actives have a fitted effect of over 60% in size. Further: potency means the concentration at half of the fitted maximal effect. An outline of the steps:
as §1

Experiment [16] can be described thus: qHTS of pediatric cancer cell lines to identify multiple opportunities for drug repurposing: Confirmatory screen for SJ-GBM2 cells (AID 1347116). Further: potency means the concentration at half of the fitted maximal effect; nearly all actives have a fitted effect of over 60% in size. An outline of the steps: as §2
Experiment [17] can be described thus: qHTS of pediatric cancer cell lines to identify multiple opportunities for drug repurposing: Confirmatory screen for BT-37 cells (AID 1347117). Further: nearly all actives have a fitted effect of over 55% in size. Further: potency means the concentration at half of the fitted maximal effect. An outline of the steps: as §1
The nature of experiment [18]: qHTS of pediatric cancer cell lines to identify multiple opportunities for drug repurposing: Confirmatory screen for RD cells (AID 1347124). Further: potency means the concentration at half of the fitted maximal effect. An outline of the steps: as §1
A short description of experiment [19]: qHTS of pediatric cancer cell lines to identify multiple opportunities for drug repurposing: Confirmatory screen for Rh30 cells (AID 1347126). Further: nearly all actives have a fitted effect of over 55% in size. Further: potency means the concentration at half of the fitted maximal effect. An outline of the steps: as §1

Turning to `O=C(O)C1=CC(O)C(O)[C@H](O)C1` (stereo partly drawn), the Potency entry in experiment [1] and in experiment [2] was “inactive” each time.
Consider `CC1=C(C(=O)Nc2cc3cn[nH]c3cc2F)C(c2ccc(C(F)(F)F)cc2)CC(=O)N1` (stereo not drawn), for which the Potency entry in [1] and in experiment [2] was “inactive” each time.
Regarding `CNC1[C@H](O)C(O[C@@H]2C(O)C(O[C@H]3O[C@H]([C@@H](C)NC)CC[C@H]3N)[C@@H](N)C[C@H]2N)OC[C@]1(C)O` (stereo partly drawn), the Potency result in experiment [1] and in [2] was “inactive” throughout.
Take `COc1c(C)cnc(Cn2cnc3c(Cl)nc(N)nc32)c1C`: the Potency entry in [1] is “inactive”. Also, in [2], the Potency was 1180 nM (active).
Consider `CCOC(=O)[C@@H](N)CCC(=O)N[C@@H](CSCc1ccccc1)C(=O)N[C@@H](C(=O)OCC)c1ccccc1`, for which the Potency entry in [1] and in [2] was “inactive” in each case.
As to `Cc1nc(NC(=O)N2CCC[C@@H]2C(N)=O)sc1-c1csc(C(C)(C)C)n1`, the values for the Potency in experiment [1] and in experiment [2] were 14800 nM (active) and 11800 nM (active), respectively.
For `CC(C)Oc1cc(Nc2nc(N[C@@H](C)c3ccc(F)cn3)ncc2Cl)[nH]n1`, the Potency was 8330 nM (active) in experiment [1] and 5260 nM (active) in experiment [2].
Regarding `CN(C)CC[C@H](CSc1ccccc1)Nc1ccc(S(=O)(=O)NC(=O)c2ccc(N3CCN(Cc4ccccc4-c4ccc(Cl)cc4)CC3)cc2)cc1[N+](=O)[O-]`, the Potency was 11800 nM (active) in experiment [1]; 11800 nM (active) in experiment [2]; 414 nM (active) in experiment [3]; 14700 nM (active) in [4]; 3690 nM (active) in experiment [5]; 414 nM (active) in experiment [7]. For the same compound, the Potency is 16500 nM (active) in experiment [8]; 8270 nM (active) in experiment [9]; 20800 nM (active) in [10]; 1470 nM (active) in [11]; 4650 nM (active) in experiment [13]; 1310 nM (active) in experiment [14]. The Potency in experiment [15] is 5850 nM (active). Further, the Potency entry in [6] and in experiment [12] was “inactive” each time.
As for `Cc1ccc(NC(=O)c2ccc(CN3CCN(C)CC3)cc2)cc1Nc1nc(-c2cccnc2)cs1`, the Potency result in [1] and in experiment [2] was “inactive” throughout.
For `CCC(=C(CC)c1ccc(O)cc1)c1ccc(O)cc1`, the Potency result in experiment [1] and in experiment [2] was “inactive” each time.
`Nc1ccc(-c2ccc3ncc4ccc(=O)n(-c5cccc(C(F)(F)F)c5)c4c3c2)cn1`: the Potency is 1660 nM (active) in experiment [1]; 26.4 nM (active) in [2]; 369 nM (active) in experiment [3]; 185 nM (active) in experiment [4]; 131 nM (active) in experiment [5]; 165 nM (active) in experiment [7]. Moreover, the Potency in [8] is 3690 nM (active); in experiment [9], 293 nM (active); in experiment [16], 233 nM (active); in [17], 117 nM (active); in experiment [10] it was 73.7 nM (active); in experiment [11], 20.8 nM (active). Further, the Potency was 36.9 nM (active) in [13]; 233 nM (active) in experiment [18]; 928 nM (active) in experiment [14]; 329 nM (active) in [19]; 329 nM (active) in experiment [15].
With `Cc1ccccc1C(C(=O)NC1CCCCC1)N(C(=O)CNc1ccc(C#N)cc1)c1cccc(F)c1` (stereo not drawn), the Potency entry in [1] and in experiment [2] was “inactive” throughout.
In the case of `NC[C@H]1O[C@H](O[C@@H]2[C@@H](O)[C@@H](O[C@H]3O[C@H](CO)[C@@H](O)[C@H](N)[C@@H]3O)[C@H](N)C[C@@H]2N)[C@H](O)[C@@H](O)[C@H]1O`, the Potency entry in [1] and in [2] was “inactive” in each case.
For the compound `CS(=O)(=O)c1ccc(C2=C(c3ccccc3)C(=O)OC2)cc1`, the Potency entry in [1] and in [2] was “inactive” each time.
As for `C=C1[C@H](n2cnc3c(=O)[nH]c(N)nc32)C[C@H](O)[C@H]1CO`, the Potency entry in [1], in experiment [2], in experiment [3], in experiment [4], in experiment [6] and in [7] was “inactive” each time. For the same compound, the Potency result in [8], in experiment [9], in [17], in [11], in experiment [12] and in experiment [13] was “inactive” each time. Moreover, the Potency result in experiment [18], in experiment [14], in experiment [19] and in [15] was “inactive” in each case. Moreover, the Potency was 7370 nM (active) in experiment [5] and 8270 nM (active) in experiment [10].
On to `CN(C)CCN(C)C(=O)c1ccc(NC(=O)Nc2ccc(-c3nc(N4CCOCC4)c4ccn(CC(F)(F)F)c4n3)cc2)cc1`, for which the Potency is 166 nM (active) in experiment [2]; 293 nM (active) in [4]; 18500 nM (active) in experiment [6]; 414 nM (active) in [7]; 20800 nM (active) in experiment [8]; 329 nM (active) in [11]. The Potency is 208 nM (active) in experiment [13], 928 nM (active) in [18], 3290 nM (active) in experiment [14] and 369 nM (active) in experiment [19]. Also, in experiment [9], the Potency entry is “inactive”.
As to `C[C@@H]1O[C@@H](O[C@H]2CC[C@@]3(C)[C@H](CC[C@@H]4[C@H]3C[C@@H](O)[C@]3(C)[C@@H](C5=CC(=O)OC5)CC[C@]43O)C2)C[C@H](O)[C@@H]1O[C@H]1C[C@H](O)[C@H](O[C@H]2C[C@H](O)[C@@H](O)[C@@H](C)O2)[C@H](C)O1` (stereo in doubt), the Potency in experiment [2] was 171 nM (active); in [3], 339 nM (active); in experiment [4], 427 nM (active); in [5] it was 269 nM (active); in experiment [6] it was 170 nM (active); in [7] it was 302 nM (active). Moreover, the Potency in experiment [16] was 302 nM (active); in experiment [17] it was 95.5 nM (active); in [10] it was 170 nM (active); in experiment [11], 75.9 nM (active); in experiment [13] it was 107 nM (active); in [19], 339 nM (active). In addition, the Potency in experiment [15] is 1910 nM (active).
Consider `CN[C@@H]1CN(c2ccc3c(=O)c(C(=O)O)cn(-c4nccs4)c3n2)C[C@@H]1OC`, for which the Potency in [3] is 1820 nM (active); in experiment [4], 1290 nM (active); in experiment [5] it was 1440 nM (active); in experiment [6] it was 9100 nM (active); in [7], 1820 nM (active); in experiment [8] it was 11500 nM (active). The Potency in experiment [9] was 811 nM (active); in experiment [16], 10200 nM (active); in experiment [17] it was 2570 nM (active); in experiment [10], 1150 nM (active); in [18], 14400 nM (active); in [14], 14400 nM (active). Moreover, the Potency result in [15] was “inactive”.
Consider `CC(=O)N1CCN(c2ccc(OCc3nn(C)c(C)c3-c3cccc4c(CCCOc5cc(C)c(Cl)c(C)c5)c(C(=O)O)n(Cc5cccnc5)c34)cc2)CC1`, for which the Potency is 18700 nM (active) in experiment [2] and 18500 nM (active) in experiment [4]. The Potency entry in [3], in experiment [6], in experiment [7], in [8], in [12] and in experiment [18] was “inactive” throughout. Besides, the Potency result in [14] and in [19] was “inactive” throughout.
On to `O=C(CC12CC3CC(CC(C3)C1)C2)Nc1cccc2nc(NCCNCCO)ccc12`, for which the Potency entry in [2], in experiment [3], in [7], in experiment [9], in experiment [11] and in experiment [12] was “inactive” throughout. Besides, the Potency entry in [14] was “inactive”. Further, the Potency was 23300 nM (active) in [5], 18500 nM (active) in experiment [10] and 13100 nM (active) in experiment [13].
Regarding `CCCC1OC2C[C@@H]3[C@H]4CCC5=CC(=O)C=C[C@]5(C)[C@H]4C(O)C[C@]3(C)[C@]2(C(=O)CO)O1` (stereo partly drawn), the Potency result in experiment [4], in experiment [6], in [9], in [11] and in experiment [12] was “inactive” each time. The Potency in experiment [5] is 26100 nM (active); in experiment [16] it was 1470 nM (active).
